Reference: PubChem BioAssay (NCATS)
Inconclusive results are not listed. The source made the active and inactive calls. The call rests on the fitted dose curve; in most records, active means well fitted curve in the direction sought with a large enough effect; inconclusive means small, poorly fitted or top-dose-only effect, or another doubt; inactive means no such curve, though single readings can be large; an effect the other way counts as inactive or inconclusive.

Key:
[1] = HEK293 18hr Apoptosis Induction qHTS against the NCATS CANVASS Library (AID 1347357); settings: HEK293 caspase-3/7 Caspase-Glo luminescence; series mostly up to 46.1 µM
Description: (§1) Natural products and their derivatives continue to be wellsprings of nascent therapeutic potential. However, many laboratories have limited resources for biological evaluation, leaving their previously isolated or synthesized compounds largely or completely untested. To address this issue, the Canvass library of natural products was assembled (https://tripod.nih.gov/canvass), in collaboration with academic and industry researchers, for quantitative high-throughput screening (qHTS) across a diverse set of cell-based and biochemical assays. The pure (>85% purity by liquid chromatography/mass spectrometry [LC/MS]) Canvass library of 346 natural products were submitted by 45 academic laboratories and companies around the world. […] The library was formatted into 1536-well plates and evaluated in 50 qHTS (in an 11-pnt concentration series) bioassays with broad scope of disease-relevant mechanisms. The resulting data set from 50 different assays was then systematically analyzed to identify overall trends and specific natural products with interesting biological activities. […] The luminescence is proportional to the amount of caspase activity in the assay reaction. […]
Cancer Cell Apoptosis Assay 1. […] Luminescence signal was acquired via the ViewLux plate reader (PerkinElmer) using a clear filter, 20 second exposure and 2x binning settings.

[2] = HPAF-II 12hr Apoptosis Induction qHTS against the NCATS CANVASS Library (AID 1347358); settings: HPAF-II caspase-3/7 Caspase-Glo luminescence; series mostly up to 46.1 µM
In short: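 500 HPAF-II cells/well; cmpds 11-pt; 12 hr, 37 degrees C/5% CO2; Caspase-Glo 3/7 added, 15 min RT dark; luminescence read. Doxorubicin titration as control.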

[3] = HEK293 24hr Apoptosis Induction qHTS against the NCATS CANVASS Library (AID 1347359); settings: HEK293 caspase-3/7 activation, Caspase-Glo luminescence; series mostly up to 46.1 µM
In short: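 HEK293 cells (500/well, DMEM + 10% FBS) were exposed to compounds in an 11-point series for 24 hours at 37 degrees C, then caspase-3/7 activity was read by Caspase-Glo DEVD luciferase luminescence after 15 min.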

[4] = HPAF-II 18hr Apoptosis Induction qHTS against the NCATS CANVASS Library (AID 1347360); settings: HPAF-II caspase-3/7 luminescence; series mostly up to 46.1 µM
In short: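 HPAF-II cells (500/well, DMEM + 10% FBS) were exposed to compounds for 18 hours at 37 degrees C. Caspase-3/7 activity was then read by Caspase-Glo 3/7 luminescence after 15 min at room temperature.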

[5] = HEK293 12hr Apoptosis Induction qHTS against the NCATS CANVASS Library (AID 1347361); settings: HEK293 caspase-3/7 Caspase-Glo luminescence; series mostly up to 46.1 µM
Description: as §1
Cancer Cell Apoptosis Assay 1. […] Luminescence signal was acquired via the ViewLux plate reader (PerkinElmer) using a clear filter, 20 second exposure, and 2x binning settings.

[6] = tested on: NAD(P)H diaphorase (Clostridium kluyveri); test: Diaphorse counterscreen qHTS: Assay Interference Panel against the NCATS CANVASS Library (AID 1347362); settings: Diaphorase enzyme, resazurin to resorufin fluorescence; series mostly up to 57.5 µM
In short: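 Clostridium kluyveri diaphorase in PBS with 0.01% Tween-20 was preincubated 15 min at room temperature in the dark with compounds (11-point series). Resorufin fluorescence (ex 525/20, em 598/25) was read 5 min after adding resazurin/NADH.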

[7] = biological target: Luciferin 4-monooxygenase (Photinus pyralis) (UniProt P08659); test: Firefly luciferase counterscreen qHTS: Assay Interference Panel against the NCATS CANVASS Library (AID 1347363); settings: purified firefly luciferase, luminescence inhibition, 5 min; series mostly up to 57.5 µM
In short: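 Purified P. pyralis luciferase was added to compounds (11-point series) preincubated 15 min at room temperature with substrate containing 0.013 mM D-luciferin and 0.013 mM ATP; luminescence was read after 5 min.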

[8] = KB-8-5-11 Cancer Cell Toxicity qHTS against the NCATS CANVASS Library (AID 1347364); settings: KB-8-5-11 MDR cells viability, CellTiter-Glo, 72 h; series mostly up to 46.1 µM; further: nearly all actives have a fitted effect of over 75% in size
Description: Natural products and their derivatives continue to be wellsprings of nascent therapeutic potential. However, many laboratories have limited resources for biological evaluation, leaving their previously isolated or synthesized compounds largely or completely untested. To address this issue, the Canvass library of natural products was assembled (https://tripod.nih.gov/canvass), in collaboration with academic and industry researchers, for quantitative high-throughput screening (qHTS) across a diverse set of cell-based and biochemical assays. The pure (>85% purity by liquid chromatography/mass spectrometry [LC/MS]) Canvass library of 346 natural products were submitted by 45 academic laboratories and companies around the world. We collected pure natural products to circumvent deconvolution and structure elucidation due to time and resource limitations. The library was formatted into 1536-well plates and evaluated in 50 qHTS (in an 11-pnt concentration series) bioassays with broad scope of disease-relevant mechanisms. The resulting data set from 50 different assays was then systematically analyzed to identify overall trends and specific natural products with interesting biological activities. […]
Cancer Cell Toxicity qHTS protocol 1. […] Luminescence signal was acquired via the ViewLux plate reader (PerkinElmer) using a clear emission filter, 1 sec exposure, and 1x binning settings.

[9] = SDT Cancer Cell Toxicity qHTS against the NCATS CANVASS Library (AID 1347365); settings: SDT dog glioma viability, ATP luminescence, 72 h; series mostly up to 46.1 µM;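 further: SDT canine glioma cells 500 per well in 1536 well plates; nearly all actives have a fitted effect of over 60% in size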
In short: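 qHTS, SDT dog glioma line, 500 cells/well; cpds 11 pts; 72 hr, 37C, 5% CO2; CellTiterGlo ATP luminescence.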

[10] = KB-3-1 Cancer Cell Toxicity qHTS against the NCATS CANVASS Library (AID 1347366); settings: KB-3-1 viability, CellTiter-Glo luminescence, 72 h; at 46.1 µM (top of the series); further: nearly all actives have a fitted effect of over 75% in size
In short: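 KB-3-1 cells (500 cells/well) in DMEM + 10% FBS were treated with compounds for 72 hr at 37C, 5% CO2. Viability was read as CellTiter-Glo luminescence after 10 minutes at room temperature.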

Measured: outcome

Sequence of Luciferin 4-monooxygenase (Photinus pyralis) (P08659 whole entry, looked up): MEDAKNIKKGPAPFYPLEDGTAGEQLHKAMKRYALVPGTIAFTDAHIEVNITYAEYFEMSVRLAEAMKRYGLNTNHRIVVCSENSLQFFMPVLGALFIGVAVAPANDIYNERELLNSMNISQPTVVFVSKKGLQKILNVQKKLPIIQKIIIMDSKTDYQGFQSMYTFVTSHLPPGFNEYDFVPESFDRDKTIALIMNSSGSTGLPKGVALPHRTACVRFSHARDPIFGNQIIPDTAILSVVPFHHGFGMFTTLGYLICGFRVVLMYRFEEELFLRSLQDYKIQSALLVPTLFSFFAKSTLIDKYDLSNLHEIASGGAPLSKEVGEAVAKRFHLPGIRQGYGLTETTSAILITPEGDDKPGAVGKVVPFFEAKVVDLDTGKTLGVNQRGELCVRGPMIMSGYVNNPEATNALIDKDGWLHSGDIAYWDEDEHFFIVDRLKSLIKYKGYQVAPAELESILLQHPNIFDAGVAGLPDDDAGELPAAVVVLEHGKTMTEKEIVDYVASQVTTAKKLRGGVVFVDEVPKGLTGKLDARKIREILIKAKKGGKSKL

CN(C)CCc1c[nH]c2ccccc12
inactive: all assays above
